BCR signal inh = chronic active BCR signaling inhibition. 340,000 tested, 0.05% active. ABC-DLBCL IkBa-CBG/CBR reporter, luminescence ratio, 4 h. Potency, µM (series often up to 46.1 µM), for inactives: top-dose activity change, negative = inhibition, most hits filed as inhibitors; active means well fitted inhibition curve with a large enough effect in the signal ratio, with a control signal flat, not every such curve was filed as active; inconclusive means small, poorly fitted or top-dose-only effect, or effect the other way, or a change in a side signal; the % refers to the signal ratio;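 further: potency means the concentration at half of the fitted maximal effect; plate controls were basal doxycycline-induced cells for no effect and cells given 10 µM MG132 for full effect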
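Compounds up to 46 uM were incubated four hours with TMD8 cells whose green CBG68 luciferase is fused to IkappaBalpha; red CBR luminescence normalised the signal, and concentration-effect curves were fitted to fusion, red and ratio data.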
CtBP-E1A inh = inhibitors of CtBP/E1A interaction; AlphaScreen GST-E1A/His-CtBP binding, 1536-well; active compounds read low; activity change, % (concentration not given with the values); 340,000 tested, 0.49% active; further: on the % scale 0 is the no-effect control and ±100 the full control effect
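Steps: dispense buffer (Tris pH 8.0, NaCl 300 mM, TCEP 1 mM, BSA, Tween 20); add 5X protein mix (GST-E1A, His-CtBP, 125 nM each); pin 23 nL compound; 2 h at 37 °C, dark; add 5X beads (50 ug/mL); 1 h; read.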
TSHR antag = antagonists of human thyroid stimulating hormone receptor | TSHR-expressing cells, TSH-stimulated cAMP HTRF, 2 h; active compounds read low | activity change, negative = inhibition, % at 11.5 µM | 330,000 tested, 0.2% active;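 active means activity change below a set negative limit, meaning inhibition stronger than a set level, cut at about -70% in these data; inconclusive means activity change between two set negative limits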; further: on the % scale 0 is the no-effect control and ±100 the full control effect
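Inhibition of cAMP made by TSHR-expressing cells under TSH stimulation (4nM final, EC80; 2 h, 37 deg C) is quantified with a one-step lysis HTRF kit, anti-cAMP cryptate versus cAMP-d2.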
ASM inhibitor = inhibitors of human secretory acid sphingomyelinase | placental ASM, HMU-PC fluorogenic substrate, 60 min | Potency, µM (series often up to 57.5 µM), for the others: at the top dose activity change, negative = inhibition, actives largely listed as inhibitors | P17405 | AID 504937 | 340,000 tested, 0.006% active; active means well fitted inhibition curve with a large enough effect; inconclusive means small, poorly fitted or top-dose-only effect; inactive means no such curve, though single readings can be large or run the other way; further: potency means the concentration at half of the fitted maximal effect
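HMU-PC0 cleavage (9 uM final) by human placental ASM, 60 min at 37 °C following 10 min compound exposure at RT; stopped at pH 10, fluorescence Ex 386/Em 447 nm.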
Six1-Eya2 inh = inhibitors of human Six1/Eya2 interaction; 360,000 tested, 0.56% active; Q15475+O00167; AID 651725; activity change, % (no concentration beside the values); AlphaScreen GST-Six1/His-Eya2 binding, biochemical; active compounds read low; further: on the % scale 0 is the no-effect control and ±100 the full control effect
Target sequence (O00167 whole entry, looked up): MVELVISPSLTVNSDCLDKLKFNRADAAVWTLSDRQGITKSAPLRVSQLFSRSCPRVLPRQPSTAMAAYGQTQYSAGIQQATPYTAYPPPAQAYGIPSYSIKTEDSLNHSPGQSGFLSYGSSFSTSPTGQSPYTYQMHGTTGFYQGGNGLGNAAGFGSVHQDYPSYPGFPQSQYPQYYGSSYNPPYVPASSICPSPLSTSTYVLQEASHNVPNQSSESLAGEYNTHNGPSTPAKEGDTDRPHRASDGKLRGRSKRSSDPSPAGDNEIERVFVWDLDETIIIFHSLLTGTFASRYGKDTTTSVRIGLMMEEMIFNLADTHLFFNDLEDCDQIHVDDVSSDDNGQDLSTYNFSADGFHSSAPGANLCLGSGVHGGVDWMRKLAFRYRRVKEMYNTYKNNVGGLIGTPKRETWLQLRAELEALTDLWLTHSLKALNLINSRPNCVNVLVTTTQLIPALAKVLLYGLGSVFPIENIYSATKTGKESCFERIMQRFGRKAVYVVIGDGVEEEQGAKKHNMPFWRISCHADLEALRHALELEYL
Target sequence (Q15475 whole entry, looked up): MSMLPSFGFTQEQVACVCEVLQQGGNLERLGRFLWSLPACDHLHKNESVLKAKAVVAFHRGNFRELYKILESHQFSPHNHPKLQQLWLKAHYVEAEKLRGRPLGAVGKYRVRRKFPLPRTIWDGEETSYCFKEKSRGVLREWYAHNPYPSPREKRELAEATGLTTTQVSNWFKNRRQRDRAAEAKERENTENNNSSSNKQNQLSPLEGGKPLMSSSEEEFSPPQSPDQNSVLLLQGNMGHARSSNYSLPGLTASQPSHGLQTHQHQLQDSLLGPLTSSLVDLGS
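Six1/Eya2 binding was read as AlphaScreen signal after compounds were pinned into GST-Six1 plus His-tagged Eya2 (5X stock 250/500 nM) in pH 8.0 Tris/NaCl/TCEP buffer, beads added, then incubated 1 h, 37 C, dark.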
* hit, by the source's call; ? = inconclusive; · = not tested or not shown. In the library only some 0.85% were active in any assay of this set; here they are far more common. Unless noted, no stated cut-off is given here; in the data, active means activity change below about -65%; inconclusive means mostly about -30% to -63%; inactive means weaker than that.

SMILES | BCR signal inh | CtBP-E1A inh | TSHR antag | ASM inhibitor | Six1-Eya2 inh
Oc1ccc(/C=N/NC(=S)Nc2cccnc2)cc1O | ? | -6.4 | 14.2 | 5.1% | -23.4
O=C(Nc1nc(-c2ccccn2)cs1)c1cc2ccccc2o1 | ? | -68.3* | -7.9 | -8.8% | -77.4*
COc1ccc(/C=N/Nc2ncnc(Cl)c2N)cc1OC | 4.1% | -23.2 | -1.1 | 13.5% | -28.9
COc1ccc(-n2nc(C(=O)NCC(=O)Nc3cc(OC)c(OC)c(OC)c3)c3ccccc3c2=O)cc1 | 3.6% | 3.3 | -1.4 | -3.9% | -14.9
CC(=O)c1cccc(N(C(=O)CNC(=O)c2ccco2)C(C(=O)NC2CCCC2)c2ccncc2)c1 (stereo not drawn) | 0.6% | -9.3 | 1.0 | -1.1% | 18.8
Brc1ccc(-c2nn3c(-c4ccncc4)nnc3s2)o1 | 4.1% | · | 7.4 | · | ·
O=C(/C=C/c1ccc([N+](=O)[O-])cc1)OCC(=O)N1CCOCC1 | 4.2% | -24.7 | -1.3 | 1.2% | 4.9
Cc1cc(C)cc(NC(=O)C2CCN(S(=O)(=O)c3cccc(-c4noc(C)n4)c3)CC2)c1 | 11.6% | · | · | · | ·
Cc1ccc(NC(=O)Cn2ncc3c([nH]c4ccccc43)c2=O)cc1Cl | -1.3% | 8.7 | -70.0* | -0.6% | 0.9
COc1ccc(NS(=O)(=O)c2cc3[nH]c(=O)c(=O)[nH]c3cc2C)cc1OC | 3.9% | · | · | · | ·
Cc1ccccc1Nc1c(-c2ccccn2)nc2ccccn12 | ? | · | -9.2 | 2.2% | -90.9*
CCOCCCn1c(SCC(=O)Nc2ccccc2CC)nc2ccccc2c1=O | 0.4% | · | · | · | ·
C[n+]1c(-c2ccccc2)cc2c(=Cc3ccccc3)c3ccccc3n21 | · | 21.1 | · | -1.5% | ?
C(=N\NC1=Nc2cccc3cccc1c23)/c1ccccn1 | ? | · | -13.6 | -22.5% | ?
CC(C)(C)OC(=O)NCCc1nnc(S(=O)(=O)Cc2ccc(Cl)cc2Cl)o1 | ? | 3.2 | -78.1* | 0.8% | 9.1
CCOc1ccc(C2=Nn3c(nnc3-c3ccc(OC)cc3)SC2)cc1 | 12.6µM* | -4.5 | -1.0 | -19.0% | -13.6
COc1ccc(CC(=O)NC2CC(=O)N(c3ccc4c(c3)OCCO4)C2)cc1 (stereo not drawn) | -0.8% | · | · | · | ·
COc1ccc(/C=N/NC(=O)c2[nH]c3ccc(Cl)cc3c2-c2ccccc2)c(C(=O)O)c1OC | ? | ? | -8.8 | 14.1µM* | -71.6*
CCCCNC(=O)CCCCCn1c(=O)[nH]c2ccccc2c1=O | -5.8% | · | · | · | ·
Nc1ncnc(Oc2cccc3cccnc23)c1[N+](=O)[O-] | ? | -13.1 | -4.0 | -0.7% | -66.6*
O=C(O)COc1ccccc1C(Nc1cccnc1)c1cc(Cl)c2cccnc2c1O (stereo not drawn) | 9.8% | -91.2* | -2.7 | ? | -67.0*
C=CCc1ccc(OCCOc2ccc(/C=N/n3cnnc3)cc2OCC)c(OC)c1 | 23.1µM* | -2.5 | 5.3 | -5.8% | -9.1
CCCCc1ccc(NC(=O)CSc2nnc3[nH]c(=O)cc(C)n23)cc1 | 6.9% | · | · | · | ·
CC(=O)c1ccc(Nc2nc(C(N)CC(C)C)cs2)cc1 (stereo not drawn) | · | -1.1 | · | · | -2.5
Oc1ccc(C=NNc2ccccn2)c(O)c1 | · | -4.7 | · | 3.7% | -91.0*
SMILES | BCR signal inh | CtBP-E1A inh | TSHR antag | ASM inhibitor | Six1-Eya2 inh
Cc1ccc(-c2nc3sc(CCNS(=O)(=O)c4cc(F)ccc4F)c(C)n3n2)cc1 | 13.8% | · | · | · | ·
Cc1oc(-c2cccc(Br)c2)nc1CN1CCC(C(=O)NCc2ccccc2)CC1 | 25.5% | · | · | · | ·
CN(C)CCn1c2c(c(SCC(=O)Nc3ccc(F)cc3F)nc1=O)CCC2 | 6.8% | · | · | · | ·
Oc1ccc(C2=Nn3c(nnc3-c3ccco3)SC2)cc1O | ? | -94.0* | -19.5 | -5.9% | -89.4*
Cc1ccccc1NC(=O)c1ccc(F)c(S(=O)(=O)N(C)C2CCCCC2)c1 | 13.1% | · | · | · | ·
CCOc1ccc(C(Nc2cccnc2)c2cc(Cl)c3cccnc3c2O)cc1 (stereo not drawn) | ? | -68.1* | -0.5 | -17.8% | ?
COc1nccnc1NS(=O)(=O)c1ccc(NCc2cc(Br)ccc2O)cc1 | 7.3% | -73.3* | 7.3 | -21.3% | -77.2*
C/C(=N\NC(=O)c1ccc(Cl)c(Cl)c1)c1ccccn1 | ? | ? | -0.9 | -1.3% | ?
Oc1ccccc1C=NCCN=Cc1ccccc1O | 1.0% | -18.3 | -4.0 | 4.5% | -22.3
Cc1ccc(NC(=O)CSc2n[nH]c(-c3ccccn3)n2)cc1 | 5.3% | -90.5* | 20.6 | -3.1% | -77.4*
COc1ccc(/C=N/Nc2cc(C)nc(-n3nc(C)cc3C)n2)c(OC)c1 | -14.9% | -72.7* | -15.3 | -4.8% | -75.7*
Cc1cc(C(=O)N/N=C/c2cc(N=Nc3ccccc3)ccc2O)n[nH]1 | -3.6% | -1.4 | -21.7 | -18.2% | -90.4*
C/C(=N/NC(=O)c1ccc(C(C)(C)C)cc1)c1ccccn1 | · | -1.2 | · | 0.9% | -88.2*
Cn1c(CNC(=O)C(Cc2ccccc2)NC(=O)c2ccccc2)cc(=O)n(C)c1=O (stereo not drawn) | 5.0% | 42.5 | -144.3* | 3.6% | 19.8
CCCOCc1ccc(O)c2ncccc12 | ? | -94.0* | -10.4 | 4.0% | -69.8*
COc1ccccc1NC(=O)CSc1nc2n[nH]c(C)c2c(=N)n1-c1ccccc1Cl | ? | -68.6* | -13.8 | -18.9% | ?
CCc1ccc(NC(=O)C(C)OC(=O)/C=C/c2ccc(O)c(OC)c2)cc1 (stereo not drawn) | 20.6µM* | 1.9 | -2.2 | 31.2% | 1.9
COc1ccccc1CNc1nc(=S)[nH]c2cc(OC)c(OC)cc12 | -0.6% | -85.3* | 12.5 | -1.2% | -80.7*
COc1cccc(/C=N/Nc2ncnc(Cl)c2N)c1O | ? | -79.1* | -7.8 | 2.1% | -88.4*
COc1cccc(/C=C/C(=O)OCC(=O)c2c[nH]c3ccccc23)c1 | -7.6% | -78.5* | ? | -6.4% | -16.3
CCOc1ccc(CC(=O)NC2CC(=O)N(c3ccc(C)c(C)c3)C2)cc1 (stereo not drawn) | -0.9% | · | · | · | ·
O=[N+]([O-])c1ccc(O)c(/C=N/Nc2nc3ccccc3[nH]2)c1 | ? | -97.5* | -20.0 | -11.6% | -92.0*
Cc1ccc(CNS(=O)(=O)c2ccc(CN3C(=O)c4cccnc4C3=O)s2)o1 | -3.2% | -11.0 | -88.7* | 0.2% | -2.4
O=C1/C(=C\c2cc([N+](=O)[O-])ccc2O)SC(=S)N1Cc1ccc(Cl)cc1 | 13.8% | · | -83.5* | -13.8% | -17.5
CC1=NN(Cc2ccccc2)C(=O)C1C(c1ccc(Cl)cc1)C(C#N)C#N (stereo not drawn) | 20.6µM* | -19.1 | -6.5 | -3.8% | -4.2
NC1=NN=C(N2N=C(c3ccco3)CC2(O)C(F)(F)F)n2ncnc2C1 (stereo not drawn) | -1.8% | 20.9 | -5.2 | 6.6% | -70.7*

Screens (PubChem BioAssay)
